Bioassay records as filed in PubChem.
CHO-K1 Ca PAM: M1 PAM counterscreen hit in parental CHO-K1 cells; activation, % at 3 µM; ATP EC20, Fluo-8 calcium fluorescence; 0% at ATP EC20, 100% at ATP max; 0.02% of 360,000 active;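 active = activation above the run cutoff, the mean activation of all test compounds plus 3 SD, cut at about 40% in these data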;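 note: peak over basal fluorescence ratio in a 140 s read after ATP addition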
CHRM1 PAM: positive allosteric modulators of human M1 muscarinic receptor; 0.088% of 360,000 active; CHO-K1 hM1, Fluo-8 calcium fluorescence, ACh EC20; 0% = ACh EC20, 100% = maximal ACh; P11229; activation, % at 3 µM; in the data active = activation above about 19%, passing the limit was not always enough
Target sequence (P11229 whole entry, looked up): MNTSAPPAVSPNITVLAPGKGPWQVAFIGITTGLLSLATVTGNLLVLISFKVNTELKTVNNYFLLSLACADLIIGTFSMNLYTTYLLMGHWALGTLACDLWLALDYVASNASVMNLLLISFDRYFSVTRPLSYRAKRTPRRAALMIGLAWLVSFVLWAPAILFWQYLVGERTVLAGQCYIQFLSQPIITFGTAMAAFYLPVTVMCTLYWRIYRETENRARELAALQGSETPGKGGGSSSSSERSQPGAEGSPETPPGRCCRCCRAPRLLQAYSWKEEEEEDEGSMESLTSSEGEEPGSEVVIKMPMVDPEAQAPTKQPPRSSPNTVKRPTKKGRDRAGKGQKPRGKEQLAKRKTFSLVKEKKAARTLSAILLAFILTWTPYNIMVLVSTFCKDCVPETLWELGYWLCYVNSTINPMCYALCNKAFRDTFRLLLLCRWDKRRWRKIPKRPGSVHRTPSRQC
CHO-K1 Ca antag: M1 antagonist counterscreen hit in parental CHO-K1 cells; 0.6% of 360,000 active; AID 602250; ATP-induced calcium, Fluo-8 fluorescence; inhibition, % at 3 µM;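 active = inhibition above a per-plate cutoff, the plate's mean sample inhibition plus 3 SD, cut at about 24% in these data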
CHO-K1 Ca ag: M1 agonist counterscreen hit in parental CHO-K1 cells; Fluo-8 calcium fluorescence; scaled to maximal ATP response, vehicle zero; activation, % at 3 µM; 0.48% of 360,000 active; in the data active = activation above about 15%;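 note: untransfected CHO-K1 host cells lacking M1 receptor as counterscreen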
M1 antag: human CHRM1 antagonism; P11229; CHO-K1 hM1, Fluo-8 calcium fluorescence, ACh EC80 antagonist; 1.3% of 360,000 active; inhibition, % at 3 µM;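 active = percent inhibition above its own plate's cutoff, namely the mean of that plate's compound wells plus 3 SD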;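 note: peak over basal fluorescence ratio during 140 s after agonist addition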
M1 ag: activates human CHRM1 receptor | P11229 | CHO-K1 hM1, Fluo-8 calcium fluorescence, agonist mode; 0% DMSO, 100% acetylcholine EC100 | activation, % at 3 µM | 0.33% of 360,000 active | AID 588814;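 active = activation above the run's mean compound activation plus 3 SD, cut at about 16% in these data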;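 note: peak over basal fluorescence ratio within a 140 s kinetic read after compound addition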
A number is an active result; n = inactive; x = no result shown. Only some compounds are listed: those with a hit (about 2.3% of all), similar ones and a draw of the others.

SMILES | CHO-K1 Ca PAM | CHRM1 PAM | CHO-K1 Ca antag | CHO-K1 Ca ag | M1 antag | M1 ag
CCOC(=O)C1=C(C)NC(C)=C(C(=O)OCC)C1C(=O)OCC(=O)N(C)Cc1ccccc1 | n | n | n | n | n | n
CCCCN1C(=O)C(CC(=O)NC2CCCC2)CC(C(=O)N(CC)CC)=C1C (centres undefined) | n | n | 26.2 | n | n | n
CC(=O)c1c(COC(=O)c2ccco2)nc2ccccc2[n+]1[O-] | n | n | n | n | n | n
O=C(CSc1nnc(CNC(=O)c2c(F)cccc2Cl)o1)NCc1ccccc1 | n | n | n | n | n | n
COc1cc(OC)c(C2=NOC(C(=O)Nc3ccc4c(c3)OCO4)C2)cc1Cl (centres undefined) | n | n | n | 17.7 | n | n
COc1ccc(CN2CCN(C(=O)c3c(-c4ccccc4)noc3C)CC2)cc1F | n | n | n | n | n | n
CCOc1ccc(CN2CCCC(CO)(Cc3ccc(F)cc3)C2)cc1 (centres undefined) | n | n | n | n | 40 | n
CC1=C(Sc2ccccn2)C(=O)NC(C)(C)C1 | n | n | 27 | n | n | n
CCOc1ccc(S(=O)(=O)NCc2ccc3c(c2)OCO3)cc1NC(C)=O | n | n | n | n | n | n
OC1CCC(Nc2ccn3nc(-c4cccc(OCc5ccccc5)c4)cc3n2)CC1 (centres undefined) | n | n | 28.7 | n | n | n
COc1ccccc1N1CCN(Cc2cc(=O)c(OCC(=O)NC3CCCC3)co2)CC1 | n | n | n | n | n | n
Cc1cn([C@@H](CCCCNC(=O)OC(C)(C)C)C(=O)NCCCCCCCCCCC(=O)N2CCN(C(=O)OC(C)(C)C)CC2)nn1 | n | n | n | 16 | 44 | n
CC(NC(=O)COC(=O)C1(C)CC1(Cl)Cl)c1ccccc1 (centres undefined) | n | n | n | n | n | n
Cn1c(N)c(C(=O)CSc2nc(C3CC3)n(-c3ccccc3)n2)c(=O)n(C)c1=O | n | n | n | n | n | 22.3
CC1CC1C(=O)OCC(=O)Nc1cc(S(=O)(=O)N2CCCCC2)ccc1Cl (centres undefined) | n | n | n | n | n | n
Cc1ccc(S(=O)(=O)N2CCN(C(=O)N(c3ccccc3)c3ccccc3)CC2)cc1 | n | n | n | n | n | n
COc1ccc(-c2c(-c3cc(OC)cc(OC)c3)n(C)c3ccc(Br)cc23)cc1 | n | n | n | n | n | n
Cc1ccc(N2CCN(C(=S)Nc3ccccc3)CC2)cc1 | n | n | n | 22.2 | n | n
COc1ccc(S(=O)(=O)c2cnc3ccc(OC)cc3c2N2CCC3(CC2)OCCO3)cc1 | n | n | n | n | 28.3 | n
CC[C@]12c3[nH]c4cc(-c5ccco5)ccc4c3CCN1C(=O)[C@@H](CC(=O)NC(C)(C)C)C[C@@H]2C(=O)N1CCN(C(=O)c2ccco2)CC1 | n | n | n | n | n | n
COc1cc(C)ccc1OCc1cc(C(=O)N(Cc2c(C)nn(C)c2C)C2CC2)no1 | n | n | n | 18 | n | n
COc1ccccc1C(=O)NC(=O)COC(=O)CCS(=O)(=O)c1ccc(C)cc1 | n | n | n | n | n | n
CC(C)(CNC(=O)c1ccc(S(=O)(=O)Nc2ccc(Cl)cc2)cc1)N1CCOCC1 | n | n | n | n | n | n
O=C1/C(=C/c2ccc(O)c(O)c2)SC(=S)N1Nc1ccccc1 | n | n | n | n | n | n
CC(OC(=O)CNC(=O)c1ccc(Cl)cc1)C(=O)NC1CCCCC1C (centres undefined) | n | n | 25 | n | n | n
SMILES | CHO-K1 Ca PAM | CHRM1 PAM | CHO-K1 Ca antag | CHO-K1 Ca ag | M1 antag | M1 ag
O=C(C#Cc1cccc([N+](=O)[O-])c1)c1ccccc1 | n | n | 27 | n | n | n
Clc1ccc(OCc2nnc(SCCN3CCCCC3)n2Cc2ccco2)cc1 | n | n | n | n | 99 | n
NS(=O)(=O)c1ccc(CCNC(=O)c2ccccc2F)cc1 | n | n | 28 | n | n | n
CC1(C)Cc2c(sc(NC(=O)c3ccc(Br)o3)c2C#N)CO1 | n | n | 25 | n | n | n
CCOC(=O)C1CCCN(CCC(=O)Nc2ccc(Br)cc2)C1 (centres undefined) | n | n | n | n | n | n
NCC(c1ccccc1Cl)c1c[nH]c2ccccc12 (centres undefined) | n | n | n | n | n | n
